Measurements taken from PubChem BioAssay (NCATS).
Inconclusive results are not listed. A call without a number means that no potency is given here. Values without a mark were called inactive. Activity calls are given as the source filed them. The call rests on the fitted dose curve; in most records, active means well fitted curve in the direction sought with a large enough effect; inconclusive means small, poorly fitted or top-dose-only effect, or another doubt; inactive means no such curve, though single readings can be large; an effect the other way counts as inactive or inconclusive.

Target: Calcium and integrin-binding protein 1 (Homo sapiens) (UniProt Q99828)
Sequence (Q99828 whole entry, looked up): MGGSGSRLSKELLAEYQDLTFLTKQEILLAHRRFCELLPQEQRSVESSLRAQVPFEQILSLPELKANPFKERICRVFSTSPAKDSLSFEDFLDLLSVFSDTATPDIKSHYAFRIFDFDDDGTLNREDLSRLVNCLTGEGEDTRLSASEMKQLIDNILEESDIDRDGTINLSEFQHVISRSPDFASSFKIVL
Assay: Primary qHTS for Identification of Calcium Integrin Binding Protein 1 (CIB1) Competitor (AID 1508620);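 further: GST tagged CIB1 binding a fluorescein labelled alphaIIb integrin peptide tracer; top concentration of the series differs between compounds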
Details: CIB1-GST / FITC-alphaIIb peptide fluorescence polarization; series mostly up to 57.7 µM
How it was run: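 Fluorescence polarization competition: CIB1-GST (1 uM final) preincubated with compound 15 min at room temperature, then FITC-labeled alphaIIb peptide (100 nM final) added for another 15 min. Polarization read at Ex 480/Em 540.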

Compound | Potency | activity change, negative = inhibition
CC(C)C[C@@H](C(=O)N[C@H](C(=O)OC1CCCC1)c1ccccc1)[C@H](O)C(=O)NO | inactive | –
C=C1c2cccc(O)c2C(O)=C2C(=O)[C@@]3(O)C(O)=C(C(N)=O)C(=O)[C@@H](N(C)C)[C@@H]3[C@@H](O)[C@H]12 | inactive | –
C[C@H](CCC(=O)O)[C@H]1CC[C@H]2[C@H]3[C@@H](CC[C@]12C)[C@@]1(C)CC[C@@H](O)C[C@H]1C[C@@H]3O | inactive | –
CCC[C@H](Nc1nc(-c2ccc(NC(=O)NCC)c(OC)c2)ncc1C)c1cccnc1 | inactive | –
CN(C)S(=O)(=O)c1ccc2c(c1)C(=Cc1cc3c([nH]1)CCCC3)C(=O)N2 | inactive | –
CC1(C)[C@H]2CC[C@]3(C)[C@@H](C(=O)C=C4[C@@H]5C[C@@](C)(C(=O)O)CC[C@]5(C)CC[C@]43C)[C@@]2(C)CC[C@@H]1O | inactive | –
C[C@]12C=CC(=O)C=C1CC[C@@H]1[C@@H]2[C@@H](O)C[C@@]2(C)[C@@H]1CC[C@]2(O)C(=O)CO | inactive | –
CO[C@H]1/C=C\O[C@@]2(C)Oc3c(C)c(O)c4c(O)c(c(C=NN5CCN(C6CCCC6)CC5)c(O)c4c3C2=O)NC(=O)C(C)=CC=C[C@H](C)[C@H](O)[C@@H](C)[C@@H](O)[C@@H](C)[C@H](OC(C)=O)[C@H]1C | inactive | –
COc1cc2nc(-c3cc(F)ccc3O)nc(N[C@@H]3CNC[C@@H]3C(C)(C)O)c2cc1OC | inactive | –
CN(C)c1ccc(-c2nc3ncc(Cl)c(N4CCN(CC(=O)Nc5nccs5)CC4)c3[nH]2)cc1 | inactive | –
O=C1CN2Cc3c(ccc(Cl)c3Cl)N=C2N1 | inactive | –
NC(=O)c1ncn([C@@H]2O[C@H](CO)[C@@H](O)[C@@H]2O)n1 | inactive | –
C[C@@H]1[C@H](O)[C@@H](C)C=CC=CC=CC=CC=CC=CC=C[C@H](O[C@@H]2O[C@H](C)[C@H](O)[C@H](N)[C@@H]2O)C[C@@H]2O[C@](O)(C[C@@H](O)C[C@@H](O)[C@H](O)CC[C@@H](O)C[C@@H](O)CC(=O)O[C@H]1C)C[C@H](O)[C@@H]2C(=O)O | inactive | –
CN[C@H]1[C@@H](O[C@@H]2[C@H](O[C@@H]3[C@@H](O)[C@@H](O)[C@@H](N=C(N)N)[C@@H](O)[C@@H]3N=C(N)N)O[C@H](C)[C@@]2(O)C=O)O[C@@H](CO)[C@@H](O)[C@H]1O | – | -2.24% [at 12.4 µM]
CCOC(=O)[C@@H](N)CCC(=O)N[C@@H](CSCc1ccccc1)C(=O)N[C@@H](C(=O)OCC)c1ccccc1 | inactive | –
Clc1ccc(COC(Cn2ccnc2)c2ccc(Cl)cc2Cl)c(Cl)c1 (centres undefined) | inactive | –
CN(C)CCN(C)C(=O)c1ccc(NC(=O)Nc2ccc(-c3nc(N4CCOCC4)c4ccn(CC(F)(F)F)c4n3)cc2)cc1 | inactive | –
COc1c(C)c2c(c(O)c1CC=C(C)CCC(=O)O)C(=O)OC2 | inactive | –
CN(CC=CC#CC(C)(C)C)Cc1cccc2ccccc12 | inactive | –
O=C(Nc1cccc(C(F)(F)F)c1)Nc1cc(S(=O)(=O)NC2CC2)ccc1-c1ccsc1 | inactive | –
C[C@@]1(C(=O)Nc2ccc(F)nc2)CCCN1c1nc(Nc2cc(C3CC3)[nH]n2)c2cccn2n1 | inactive | –
CN(C)CCOc1ccc(C(=C(CCCl)c2ccccc2)c2ccccc2)cc1 | inactive | –
O=C(O)C1=CO[C@@H](O[C@@H]2O[C@H](CO)[C@H](O)[C@H](O)[C@H]2O)[C@@H]2C(CO)=CC[C@H]12 | inactive | –

System: not listed separately
Assay: Primary qHTS for small molecule stabilizers of the endoplasmic reticulum resident proteome: Secreted ER Calcium Modulated Protein (SERCaMP) assay (AID 1508630)
Details: SH-SY5Y GLuc-SERCaMP (Gaussia luciferase released on ER calcium loss) secretion, thapsigargin, luminescence; series mostly up to 38.4 µM
How it was run: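 The SH-SY5Y reporter protocol was run at 3 concentrations up to 38.3 uM (primary) or 11 concentrations (follow-up): 16 h compound, 100 nM thapsigargin for 4 h, then extracellular luciferase luminescence.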

Compound | Potency
CC1(C)CC(=O)c2c(C(F)(F)F)nn(-c3ccc(C(N)=O)c(NC4CCC(O)CC4)c3)c2C1 (centres undefined) | inactive
O=C1NC(=O)C(c2cnc3ccccn23)=C1c1cn2c3c(cccc13)CN(C(=O)N1CCOCC1)CC2 | inactive
Nc1ncnc2c1c(-c1cccc(OCc3ccccc3)c1)cn2C1CC(CN2CCC2)C1 (centres undefined) | inactive
CCN(CC)CCCCNc1nc2cc(Cl)c(Cl)cc2nc1-c1ccc(-c2cccs2)s1 | inactive
CCC(=O)OCC(=O)[C@@]1(OC(=O)CC)[C@@H](C)C[C@@H]2[C@H]3CCC4=CC(=O)C=C[C@]4(C)[C@@]3(F)[C@@H](O)C[C@@]21C | inactive
CCCCCOC(=O)Nc1nc(=O)n([C@@H]2O[C@H](C)[C@@H](O)C2O)cc1F (some centres undefined) | inactive
C=CC[N+]1([C@H]2C[C@H]3[C@@H]4CC[C@H]5C[C@H](O)[C@@H](N6CCOCC6)C[C@]5(C)[C@@H]4CC[C@]3(C)[C@H]2OC(C)=O)CCCC1 | inactive
CCOC(=O)N1CCN([N+]([O-])=NOc2cc(ON=[N+]([O-])N3CCN(C(=O)OCC)CC3)c([N+](=O)[O-])cc2[N+](=O)[O-])CC1 | inactive
CC(C)(C)c1[nH]cnc1C=c1[nH]c(=O)c(=Cc2ccccc2)[nH]c1=O | inactive
NC(N)=Nc1nc(CSCCC(N)=NS(N)(=O)=O)cs1 | inactive
Cc1ccc(NC(=O)c2cccc(N(C)C)c2)cc1NC(=O)c1ccc(O)cc1 | inactive
COc1cc2c(cc1Cc1cccc(Cl)c1F)c(=O)c(C(=O)O)cn2[C@H](CO)C(C)C | inactive
CON(C)C(=O)N1N=C(c2cc(F)ccc2F)S[C@]1(CCCN)c1ccccc1 | inactive
CC(C)C[C@@H](C(=O)N[C@H](C(=O)OC1CCCC1)c1ccccc1)[C@H](O)C(=O)NO | inactive
C=C1c2cccc(O)c2C(O)=C2C(=O)[C@@]3(O)C(O)=C(C(N)=O)C(=O)[C@@H](N(C)C)[C@@H]3[C@@H](O)[C@H]12 | inactive
C[C@H](CCC(=O)O)[C@H]1CC[C@H]2[C@H]3[C@@H](CC[C@]12C)[C@@]1(C)CC[C@@H](O)C[C@H]1C[C@@H]3O | inactive
CCC[C@H](Nc1nc(-c2ccc(NC(=O)NCC)c(OC)c2)ncc1C)c1cccnc1 | inactive
CN(C)S(=O)(=O)c1ccc2c(c1)C(=Cc1cc3c([nH]1)CCCC3)C(=O)N2 | inactive

Compound | Potency
CC1(C)[C@H]2CC[C@]3(C)[C@@H](C(=O)C=C4[C@@H]5C[C@@](C)(C(=O)O)CC[C@]5(C)CC[C@]43C)[C@@]2(C)CC[C@@H]1O | inactive
C[C@]12C=CC(=O)C=C1CC[C@@H]1[C@@H]2[C@@H](O)C[C@@]2(C)[C@@H]1CC[C@]2(O)C(=O)CO | inactive
CO[C@H]1/C=C\O[C@@]2(C)Oc3c(C)c(O)c4c(O)c(c(C=NN5CCN(C6CCCC6)CC5)c(O)c4c3C2=O)NC(=O)C(C)=CC=C[C@H](C)[C@H](O)[C@@H](C)[C@@H](O)[C@@H](C)[C@H](OC(C)=O)[C@H]1C | inactive
COc1cc2nc(-c3cc(F)ccc3O)nc(N[C@@H]3CNC[C@@H]3C(C)(C)O)c2cc1OC | inactive
CN(C)c1ccc(-c2nc3ncc(Cl)c(N4CCN(CC(=O)Nc5nccs5)CC4)c3[nH]2)cc1 | inactive
O=C1CN2Cc3c(ccc(Cl)c3Cl)N=C2N1 | inactive
NC(=O)c1ncn([C@@H]2O[C@H](CO)[C@@H](O)[C@@H]2O)n1 | inactive
C[C@@H]1[C@H](O)[C@@H](C)C=CC=CC=CC=CC=CC=CC=C[C@H](O[C@@H]2O[C@H](C)[C@H](O)[C@H](N)[C@@H]2O)C[C@@H]2O[C@](O)(C[C@@H](O)C[C@@H](O)[C@H](O)CC[C@@H](O)C[C@@H](O)CC(=O)O[C@H]1C)C[C@H](O)[C@@H]2C(=O)O | inactive
CN[C@H]1[C@@H](O[C@@H]2[C@H](O[C@@H]3[C@@H](O)[C@@H](O)[C@@H](N=C(N)N)[C@@H](O)[C@@H]3N=C(N)N)O[C@H](C)[C@@]2(O)C=O)O[C@@H](CO)[C@@H](O)[C@H]1O | inactive
CCOC(=O)[C@@H](N)CCC(=O)N[C@@H](CSCc1ccccc1)C(=O)N[C@@H](C(=O)OCC)c1ccccc1 | inactive
Clc1ccc(COC(Cn2ccnc2)c2ccc(Cl)cc2Cl)c(Cl)c1 (centres undefined) | inactive
CN(C)CCN(C)C(=O)c1ccc(NC(=O)Nc2ccc(-c3nc(N4CCOCC4)c4ccn(CC(F)(F)F)c4n3)cc2)cc1 | inactive
COc1c(C)c2c(c(O)c1CC=C(C)CCC(=O)O)C(=O)OC2 | inactive
CN(CC=CC#CC(C)(C)C)Cc1cccc2ccccc12 | inactive
O=C(Nc1cccc(C(F)(F)F)c1)Nc1cc(S(=O)(=O)NC2CC2)ccc1-c1ccsc1 | inactive
C[C@@]1(C(=O)Nc2ccc(F)nc2)CCCN1c1nc(Nc2cc(C3CC3)[nH]n2)c2cccn2n1 | inactive
CN(C)CCOc1ccc(C(=C(CCCl)c2ccccc2)c2ccccc2)cc1 | inactive
O=C(O)C1=CO[C@@H](O[C@@H]2O[C@H](CO)[C@H](O)[C@H](O)[C@H]2O)[C@@H]2C(CO)=CC[C@H]12 | inactive
